# The source made the active and inactive calls.
# What was measured:
# [1] = E. coli DRC41 culture turbidity changes, primary screen, E. coli filamentation inducer project, strain DRC41, OD650, 48 h (AID 1152);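 further: E. coli MC1000 strain DRC41 lacking acrAB efflux pump and sulA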; details: E. coli DRC41 (acrAB sulA), higher = more signal, called active from +8 up or from −8 down
# [2] = small-molecule binders of probe aLefty1, primary screen, biochemical, small-molecule microarray, 635/667 nm fluorescence (AID 1153); details: higher = more signal;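 further: score merges spot fluorescence with signal-to-noise ratio from the scanned slide images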
# [3] = PSAC antagonists in infected red cells, primary screen, cell-based, P. falciparum Indochina, OD700, 1 h (AID 1154); details: P. falciparum Indochina infected RBC osmotic lysis, higher = more signal, called active from +8 up or from −8 down
# [4] = PSAC antagonists in infected red cells, primary screen, cell-based, P. falciparum Indochina, OD700, 2 h (AID 1155);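 further: lysis reports solute entry through the parasite surface anion channel PSAC; channel blockers reduce lysis of infected cells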; details: P. falciparum Indochina infected erythrocytes, osmotic lysis OD700; higher = more signal, called active from +8 up or from −8 down
# [5] = osmotic lysis modulators in infected erythrocytes, primary screen, PSAC antagonist project, cell-based, P. falciparum Indochina, OD700, 3 h (AID 1156); details: higher = more signal, called active from +8 up or from −8 down
# [6] = PSAC antagonists in infected red cells, primary screen, cell-based, P. falciparum Indochina, OD700, 18 h (AID 1157); details: P. falciparum Indochina infected erythrocytes, osmotic lysis OD700, 18 h; higher = more signal, called active from +8 up or from −8 down
# [7] = modulators of S6 phosphorylation in cells, primary screen, cell-based, A549, cytoblot, luminescence, serum-stimulated (AID 1158); details: A549 phospho-S6 cytoblot, 5 h, higher = more signal;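 further: serum-stimulated A549 lung adenocarcinoma cells; signal is phosphorylated S6 detected by cytoblot immunostaining with HRP secondary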
# [8] = target: NADPH oxidase 2 (Homo sapiens) (UniProt P04839); assay: NOX2-dependent H2O2 signal modulators, primary screen, NOX inhibitor project, cell-based, HEK293-NOX2, PMA-stimulated, Amplex Red fluorescence (AID 1159); details: 45 min, higher = more signal, called active from +8 up or from −8 down; further: test concentration not given here
# Sequence of NADPH oxidase 2 (Homo sapiens) (P04839 whole entry, looked up): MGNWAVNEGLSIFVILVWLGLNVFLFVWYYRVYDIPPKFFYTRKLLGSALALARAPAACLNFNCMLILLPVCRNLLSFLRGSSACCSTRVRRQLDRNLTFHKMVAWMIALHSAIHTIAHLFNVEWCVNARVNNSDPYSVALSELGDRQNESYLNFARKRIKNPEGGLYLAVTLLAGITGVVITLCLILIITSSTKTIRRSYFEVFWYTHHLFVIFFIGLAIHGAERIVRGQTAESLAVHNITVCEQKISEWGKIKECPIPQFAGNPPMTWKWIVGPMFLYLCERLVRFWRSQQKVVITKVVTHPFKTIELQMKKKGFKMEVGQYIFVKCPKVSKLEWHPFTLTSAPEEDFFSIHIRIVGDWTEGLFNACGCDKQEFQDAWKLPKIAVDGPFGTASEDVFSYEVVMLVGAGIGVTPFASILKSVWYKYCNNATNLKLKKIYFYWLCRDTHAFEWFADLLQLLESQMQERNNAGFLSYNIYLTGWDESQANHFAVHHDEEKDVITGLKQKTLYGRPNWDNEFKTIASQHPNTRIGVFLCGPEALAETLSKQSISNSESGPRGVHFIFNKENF
# [9] = target: NADPH oxidase 4 (Homo sapiens) (UniProt Q9NPH5); assay: NOX4-dependent H2O2 signal modulators, primary screen, NOX inhibitor project, cell-based, HEK293-NOX4, tetracycline-induced, Amplex Red fluorescence (AID 1160); details: 45 min, higher = more signal, called active from +8 up or from −8 down
# Sequence of NADPH oxidase 4 (Homo sapiens) (Q9NPH5 whole entry, looked up): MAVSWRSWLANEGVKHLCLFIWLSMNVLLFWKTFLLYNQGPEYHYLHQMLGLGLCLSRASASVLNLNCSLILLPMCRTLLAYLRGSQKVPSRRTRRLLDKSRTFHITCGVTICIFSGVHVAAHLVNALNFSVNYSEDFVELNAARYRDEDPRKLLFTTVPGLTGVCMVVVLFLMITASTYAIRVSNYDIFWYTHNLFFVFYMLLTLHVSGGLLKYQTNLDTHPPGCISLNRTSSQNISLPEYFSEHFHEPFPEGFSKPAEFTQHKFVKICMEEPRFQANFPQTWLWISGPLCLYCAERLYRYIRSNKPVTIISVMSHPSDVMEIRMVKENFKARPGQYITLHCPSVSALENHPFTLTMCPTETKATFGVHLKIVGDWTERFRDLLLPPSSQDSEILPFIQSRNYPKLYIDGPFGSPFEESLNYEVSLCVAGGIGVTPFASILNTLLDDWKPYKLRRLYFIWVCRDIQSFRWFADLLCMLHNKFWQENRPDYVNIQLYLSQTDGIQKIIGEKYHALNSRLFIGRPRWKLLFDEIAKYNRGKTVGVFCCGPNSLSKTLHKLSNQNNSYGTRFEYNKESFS
# [10] = target: NADPH oxidase 5 (Homo sapiens) (UniProt Q96PH1); assay: NOX5-dependent H2O2 signal modulators, primary screen, NOX inhibitor project, cell-based, HEK293-NOX5, Amplex Red fluorescence (AID 1161); details: HEK293-NOX5, ionomycin, 45 min, higher = more signal
# Sequence of NADPH oxidase 5 (Homo sapiens) (Q96PH1 whole entry, looked up): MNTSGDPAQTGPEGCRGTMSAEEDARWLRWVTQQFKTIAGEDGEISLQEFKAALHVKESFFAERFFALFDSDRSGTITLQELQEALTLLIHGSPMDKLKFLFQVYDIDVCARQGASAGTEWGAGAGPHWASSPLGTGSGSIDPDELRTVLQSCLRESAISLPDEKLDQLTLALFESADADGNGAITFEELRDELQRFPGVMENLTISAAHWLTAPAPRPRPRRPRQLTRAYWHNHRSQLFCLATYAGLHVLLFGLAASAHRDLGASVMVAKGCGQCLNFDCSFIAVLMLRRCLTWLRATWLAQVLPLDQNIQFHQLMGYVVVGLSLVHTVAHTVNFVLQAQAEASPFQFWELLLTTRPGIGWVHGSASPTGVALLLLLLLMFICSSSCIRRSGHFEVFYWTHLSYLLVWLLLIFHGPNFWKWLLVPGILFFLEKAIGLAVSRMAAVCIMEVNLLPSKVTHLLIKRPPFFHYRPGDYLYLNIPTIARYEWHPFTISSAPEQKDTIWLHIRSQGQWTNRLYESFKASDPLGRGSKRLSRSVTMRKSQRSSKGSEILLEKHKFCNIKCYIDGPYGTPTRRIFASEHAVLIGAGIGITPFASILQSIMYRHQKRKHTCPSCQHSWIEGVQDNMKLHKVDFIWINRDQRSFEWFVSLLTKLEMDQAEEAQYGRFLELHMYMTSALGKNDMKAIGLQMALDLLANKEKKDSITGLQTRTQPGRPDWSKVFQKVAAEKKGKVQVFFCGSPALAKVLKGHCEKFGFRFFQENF
# [11] = A549 cell viability effects, profiling panel, calcein-AM fluorescence, 48 h, basal (AID 1162); details: higher = more signal; further: test concentration not given here
# [12] = adipocyte viability effects, profiling panel, cell-based, 3T3-L1 adipocytes, calcein-AM fluorescence, 48 h, basal (AID 1163); details: 3T3-L1 adipocytes viability, higher = more signal; further: test concentration not given here
# [13] = HepG2 cell viability effects, profiling panel, calcein-AM fluorescence, 48 h, basal (AID 1164); details: higher = more signal; further: test concentration not given here
# [14] = MM1S cell viability effects, profiling panel, calcein-AM fluorescence, 48 h, basal (AID 1165); details: higher = more signal;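 further: viability of MM1S multiple myeloma cells under basal unstimulated conditions; test concentration not given here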
# [15] = basal RPMI8226 viability, no added stimulus, profiling panel, cell-based, calcein-AM fluorescence, 48 h, PK04 Diversity Set (AID 1166); details: RPMI8226 myeloma viability, higher = more signal;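 further: cells grown under basal conditions without added stimulus; test concentration not given here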
# [16] = basal HepG2 mitochondrial membrane potential changes, profiling panel, cell-based, JC-1 fluorescence, 24 h, 100 nL compound (AID 1167); details: higher = more signal; further: test concentration not given here
# [17] = basal 3T3-L1 adipocyte mitochondrial potential changes, profiling panel, cell-based, JC-1 fluorescence, 3T3-L1 adipocytes, 24 h, 100 nL compound (AID 1168); details: JC-1 mitochondrial fluorescence, higher = more signal, called active from +8 up or from −8 down; further: test concentration not given here
# [18] = basal RPMI8226 mitochondrial membrane potential changes, profiling panel, cell-based, JC-1 fluorescence, 24 h, 100 nL compound (AID 1169); details: RPMI8226 myeloma, JC-1 mitochondrial potential fluorescence, higher = more signal; further: test concentration not given here
# [19] = basal MM1S mitochondrial membrane potential changes, profiling panel, cell-based, JC-1 fluorescence, 24 h, 100 nL compound (AID 1170); details: higher = more signal; further: test concentration not given here
# [20] = A549 lung cancer cell viability effects, profiling panel, resazurin fluorescence, 24 h, PK04 Diversity Set (AID 1171); details: higher = more signal, called active from +8 up or from −8 down; further: test concentration not given here
Structure (SMILES),z-score [1],composite z-score [2],z-score [3],z-score [4],z-score [5],z-score [6],z-score [7],z-score [8],z-score [9],z-score [10],z-score [11],z-score [12],z-score [13],z-score [14],z-score [15],z-score [16],z-score [17],z-score [18],z-score [19],z-score [20]
Cc1cc2c(nc1C)CCCN2CC(C)ON=C1[C@H]2CCn3c(=O)n(-c4ccccc4)c(=O)n3[C@H]2[C@H](O)[C@@H]2O[C@H]12 (stereo not given in full),-1.46 (inactive),0.0037,1.21 (inactive),0.283 (inactive),1.27 (inactive),0.513 (inactive),-0.415,-0.435 (inactive),-0.00359 (inactive),-0.832,-0.457,0.0888,-0.56,-1.83,-0.0008,-0.788,-1.38 (inactive),0.477,0.327,-0.702 (inactive)
Cn1c(=O)n2n(c1=O)[C@H]1[C@H](O)[C@@H]3O[C@@H]3C(=NOC[C@@H](O)COCc3ccco3)[C@H]1CC2,0.301 (inactive),0.946,0.697 (inactive),-0.507 (inactive),0.671 (inactive),0.08 (inactive),0.0625,-1.04 (inactive),0.733 (inactive),0.59,0.981,0.323,1.41,0.287,0.588,1.41,-0.439 (inactive),-0.402,-0.397,-0.195 (inactive)
COc1ccc(O[C@H]2C=C[C@@H](c3ccccc3)O[C@@H]2COC(=O)N2CCCCC2)cc1,0.309 (inactive),0.174,2 (inactive),-0.213 (inactive),-0.0257 (inactive),-0.169 (inactive),-0.428,-0.138 (inactive),0.334 (inactive),-1.71,-0.0152,-0.303,0.0678,-0.979,-1.22,1.23,-0.0796 (inactive),-0.358,0.125,1.57 (inactive)
O=C1[C@H]2[C@H]3[C@H](O)[C@H](O)CC(=NO[C@@H]4O[C@H](CO)[C@@H](O)[C@H](O)[C@H]4O)[C@H]3CC[C@H]2C(=O)N1Cc1ccc2c(c1)OCO2,0.614 (inactive),0.122,15.5 (active),2.09 (inactive),0.0435 (inactive),1.04 (inactive),-0.438,-2.58 (inactive),0.514 (inactive),1.55,1.26,-1,-0.254,-0.19,0.0119,-0.102,0.48 (inactive),-0.0781,-1.13,0.443 (inactive)
N#Cc1ccc(NN2C(C(O)c3cc(C(F)(F)F)cc(C(F)(F)F)c3)C=CC3C(=O)N(c4ccccc4)C(=O)C32)cc1 (stereo not given),-1.54 (inactive),0.0971,4.78 (inactive),2.32 (inactive),-3.13 (inactive),1.54 (inactive),-1.07,-1.19 (inactive),-3.23 (inactive),-1.4,-0.676,-0.461,-1.22,-1.45,-3.8,-2.78,-0.189 (inactive),-0.754,0.0337,-0.557 (inactive)
CO[C@@H]1COC(=O)CCC[C@@H](C)[C@H](OC)COC(=O)[C@H](Cc2ccccc2)NC(=O)CC=C[C@H]1C,0.585 (inactive),-0.235,1.99 (inactive),1.07 (inactive),1.21 (inactive),0.368 (inactive),1.02,0.0908 (inactive),-0.255 (inactive),-0.444,0.0498,0.134,-0.829,0.355,-1.25,2.07,-1.18 (inactive),0.256,-0.479,0.451 (inactive)
O=C1[C@H]2[C@H]3[C@H](O)[C@H](O)CC(=NOCc4ccccc4)[C@@H]3CC[C@H]2C(=O)N1Cc1ccccc1,0.569 (inactive),-0.147,0.124 (inactive),0.321 (inactive),0.0319 (inactive),0.627 (inactive),-0.618,-0.85 (inactive),0.433 (inactive),0.326,-0.618,-0.176,-0.851,0.188,-0.16,-0.169,-0.399 (inactive),-0.164,-0.926,1.59 (inactive)
CCc1cc2c(nc1CC)CCN(CCC(C)=NOC[C@@H](O)[C@H]1O[C@@H]3OC(C)(C)O[C@@H]3[C@H]1O)C2,-1.12 (inactive),-0.179,0.202 (inactive),-0.336 (inactive),0.0286 (inactive),0.0977 (inactive),-0.512,0.336 (inactive),0.494 (inactive),2.57,0.719,0.879,1.09,-1.1,-0.531,0.244,-1.1 (inactive),0.527,-0.162,-0.0919 (inactive)
C=COC[C@H]1CN2[C@@H](CC[C@@H](C)[C@@H]2c2ccc(Br)cc2)C(=O)O1,-1.63 (inactive),0.0402,-0.591 (inactive),-2.06 (inactive),-0.655 (inactive),-1.99 (inactive),1.54,-0.427 (inactive),0.102 (inactive),0.574,0.197,0.34,1.3,0.48,-0.228,0.244,1.39 (inactive),-0.56,0.252,-0.0242 (inactive)
COC(=O)[C@H](C)NC(=O)CCC1CC(OC(=O)NCCc2ccc(F)cc2)CC2(CCCC(COC(=O)NCC(c3ccccc3)c3ccccc3)O2)O1 (stereo not given in full),0.523 (inactive),-0.194,8.81 (active),2.61 (inactive),-0.286 (inactive),0.492 (inactive),0.71,0.238 (inactive),0.0541 (inactive),0.185,-0.0262,-1,-0.972,-3.44,-3.43,-0.727,1.18 (inactive),-0.379,-1.37,3.22 (inactive)
CC[C@@H](c1ccccc1)n1c(=O)n2n(c1=O)[C@H]1[C@H](O)[C@@H]3O[C@@H]3C(=NOCC(C)C)[C@H]1CC2,-1.11 (inactive),-0.0508,-0.0462 (inactive),-0.155 (inactive),0.282 (inactive),-0.0656 (inactive),0.123,1.72 (inactive),0.386 (inactive),0.371,-0.342,0.245,-0.389,-0.288,0.44,-1.16,-1.67 (inactive),-0.0693,0.448,0.276 (inactive)
COC(=O)[C@H](C)NC(=O)CCC1CC(OC(=O)NCCc2ccc(F)cc2)CC2(CCCC(COC(=O)NCCc3ccc(Cl)cc3)O2)O1 (stereo not given in full),0.954 (inactive),-0.0464,1.83 (inactive),0.316 (inactive),-0.0413 (inactive),0.2 (inactive),0.0808,0.431 (inactive),0.778 (inactive),0.612,0.98,-0.154,0.649,-1.14,-0.227,0.341,0.313 (inactive),0.437,-0.324,0.544 (inactive)
COc1ccc(O[C@H]2C=C[C@@H](c3ccccc3)O[C@@H]2COC(=O)CCC(C)=NOC[C@@H](C)[C@H](OCc2ccccc2)C(C)C)cc1,-0.72 (inactive),-0.278,0.857 (inactive),0.55 (inactive),0.607 (inactive),0.294 (inactive),-0.656,0.796 (inactive),0.478 (inactive),0.329,-0.0801,0.13,-0.442,-0.0358,-1.02,0.577,-1.61 (inactive),0.815,-0.146,1 (inactive)
O[C@@H](Cc1ccccc1)[C@H]1C2C=CCCC(c3ccccc3)=C2CN1Cc1cccc(Cl)c1 (stereo not given in full),3.28 (inactive),-0.104,4.33 (inactive),0.669 (inactive),1.16 (inactive),0.476 (inactive),0.459,-0.384 (inactive),-0.868 (inactive),-0.41,1.89,0.101,0.662,-3.27,-3.43,0.514,-0.366 (inactive),-1.09,-0.823,0.75 (inactive)
[N-]=[N+]=NCc1ccccc1[C@@H]1OC(c2ccc(OCCCO)cc2)=N[C@]1(Cc1ccccc1)C(=O)N1CCOCC1,0.854 (inactive),0.904,16.7 (active),2.9 (inactive),2.49 (inactive),1.01 (inactive),0.131,-1.85 (inactive),-0.253 (inactive),-1.21,0.307,0.146,1.45,-1.2,-0.275,0.787,1.05 (inactive),-1.39,-1.13,-1.14 (inactive)
COC(=O)[C@H](C)NC(=O)CCC1CC(OC(=O)NCc2cccc3ccccc23)CC2(CCCC(COC(=O)NCCc3ccc(Cl)cc3)O2)O1 (stereo not given in full),0.434 (inactive),-0.375,0.119 (inactive),-0.214 (inactive),-0.801 (inactive),-0.193 (inactive),0.362,0.779 (inactive),1.18 (inactive),1.55,0.346,0.118,0.0326,-0.333,-0.94,0.159,-0.294 (inactive),-0.318,-0.197,0.871 (inactive)

# Source: PubChem BioAssay
